Assay results from PubChem BioAssay (NCATS).
Where “and” joins values, the source holds several entries; their conditions need not be identical. Equal entries are not always repeated. Results filed as inconclusive are left out. Calls of active or inactive are those of the source. Calls come from the whole dose curve; as a rule, active = well fitted curve in the direction sought with a large enough effect; inconclusive = small, poorly fitted or top-dose-only effect, or another doubt; inactive = no such curve, though single readings can be large; an effect the other way counts as inactive or inconclusive.

How the values were obtained:
[1] = system: CRL-7250; assay: Cytotoxic Profiling of Annotated Libraries Using Quantitative High-Throughput Screening (AID 1296008); settings: Five cell lines viability, CellTiter-Glo ATP luminescence, 48-72 h; max response: active compounds read low; note: nearly all actives have a fitted effect of over 60% in size
Method in brief: (§1)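 Cells exposed to compounds for 48 or 72 hr at 37 degrees Celsius. Viability read as ATP-coupled luminescence with CellTiter-Glo after 10 min at room temperature.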

[2] = system: HaCat; assay: as above; settings: Five cell lines viability, CellTiter-Glo ATP luminescence, 48-72 h; max response: active compounds read low
Method in brief: as §1

[3] = system: KB-3-1; assay: as above; settings: Five cell lines viability, CellTiter-Glo ATP luminescence, 48-72 h; max response: active compounds read low
Method in brief: as §1

[4] = system: NIH3T3; assay: as above; settings: Five cell lines viability, CellTiter-Glo ATP luminescence, 48-72 h; max response: active compounds read low
Method in brief: as §1

[5] = system: HACAT; assay: qHTS assay to identify novel small-molecules to repurpose for Merkel cell carcinoma treatment (AID 1296009); settings: MCC and control cell lines, CellTiter-Glo viability, 72 h; at 44.8 µM (top of the series) unless noted; note: nearly all actives have a fitted effect of over 60% in size
Method in brief: (§2)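 Cells were treated for 72 hr at 37 degree celsius with compounds in 8- or 11-point dose response. Viability was read by CellTiter-Glo luminescence, normalized to no-cell (cytotoxicity) and DMSO controls.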

[6] = system: MCC-13; assay: as above; settings: MCC and control cell lines, CellTiter-Glo viability, 72 h; series mostly up to 46 µM
Method in brief: as §2

[7] = system: MCC-26; assay: as above; settings: MCC and control cell lines, CellTiter-Glo viability, 72 h; series mostly up to 46 µM
Method in brief: as §2

[8] = system: MKL-1; assay: as above; settings: MCC and control cell lines, CellTiter-Glo viability, 72 h; series mostly up to 46 µM
Method in brief: as §2

[9] = system: MKL-2; assay: as above; settings: MCC and control cell lines, CellTiter-Glo viability, 72 h; series mostly up to 46 µM
Method in brief: as §2

[10] = system: UISO; assay: as above; settings: MCC and control cell lines, CellTiter-Glo viability, 72 h; series mostly up to 46 µM
Method in brief: as §2

[11] = system: WaGa; assay: as above; settings: MCC and control cell lines, CellTiter-Glo viability, 72 h; series mostly up to 46 µM
Method in brief: as §2

[12] = system: C33A; assay: Primary qHTS to identify gynecologic anti-cancer compounds using libraries of approved drugs and bioactive compounds (AID 1345084); settings: Gynecologic cancer cell panel viability, ATPlite luminescence, 48 h; series mostly up to 57.5 µM; note: nearly all actives have a fitted effect of over 55% in size
Method in brief: (§3)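 Cell viability after 48 h drug treatment, ATPlite luminescence readout; five doses.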

[13] = system: CAOV3; assay: as above; settings: Gynecologic cancer cell panel viability, ATPlite luminescence, 48 h; series mostly up to 57.5 µM
Method in brief: as §3

[14] = system: CASKI; assay: as above; settings: Gynecologic cancer cell panel viability, ATPlite luminescence, 48 h; series mostly up to 57.5 µM
Method in brief: as §3

[15] = system: Es-2; assay: as above; settings: Gynecologic cancer cell panel viability, ATPlite luminescence, 48 h; series mostly up to 57.5 µM
Method in brief: as §3

[16] = system: Hek293T; assay: as above; settings: Gynecologic cancer cell panel viability, ATPlite luminescence, 48 h, control line for the selectivity index; series mostly up to 57.5 µM
Method in brief: as §3

[17] = system: HEK293; assay: Cytotoxic Profiling of Annotated Libraries Using Quantitative High-Throughput Screening (AID 1296008); settings: Five cell lines viability, CellTiter-Glo ATP luminescence, 48-72 h; max response: active compounds read low; note: nearly all actives have a fitted effect of over 60% in size
Method in brief: as §1

[18] = system: HeLa; assay: Primary qHTS to identify gynecologic anti-cancer compounds using libraries of approved drugs and bioactive compounds (AID 1345084); settings: Gynecologic cancer cell panel viability, ATPlite luminescence, 48 h; series mostly up to 57.5 µM; note: nearly all actives have a fitted effect of over 55% in size
Method in brief: as §3
% is set by controls: 0 for no effect and ±100 for the full control effect; potency is the fitted concentration of half-maximal effect.

c1cnc(N2CCN(Cc3ccc4c(c3)OCO4)CC2)nc1
inactive: max response [1] -1.35% | outcome [2] | max response [3] -6.36% | max response [4] -2.83% | outcome [5] | Potency [6] | Potency [7] | Potency [8] | Potency [9] | Potency [10] | Potency [11] | Potency [12] | Potency [13] | Potency [14] | Potency [15] | Potency [16]

N[C@@H](COP(=O)(O)O)C(=O)O
inactive: outcome [1] | max response [17] -2.26% | max response [4] -2.11% | Potency [6] | Potency [7] | Potency [9] | Potency [10] | Potency [11] | Potency [12] | Potency [13] | Potency [14] | Potency [15] | Potency [16]

COc1ccc(CN(CCN(C)C)c2ccccn2)cc1
inactive: max response [1] 1.58% | outcome [2] | max response [3] -13% | max response [4] 2.14% | outcome [5] | Potency [6] | Potency [7] | Potency [9] | Potency [10] | Potency [11] | Potency [12] | Potency [13] | Potency [14] | Potency [15] | Potency [18] | Potency [16]

CCCCNc1c(C(=O)OCC)c(C)nc2c1cnn2CC
inactive: max response [1] -21.3% | max response [2] -1.24% | Potency [6] | Potency [7] | Potency [9] | Potency [11] | Potency [12] | Potency [13] | Potency [14] | Potency [15] | Potency [16]

CN(C)CCCN1c2ccccc2Sc2ccccc21
inactive: max response [1] 0.274% | outcome [2] | max response [3] -0.491% | max response [4] -1.44% | outcome [5] | Potency [6] | Potency [7] | Potency [12] | Potency [13] | Potency [14] | Potency [15] | Potency [16]

CN(C)CC/C=C1\c2ccccc2COc2ccccc21
inactive: max response [1] -15.2% | outcome [2] | max response [4] 0.829% | outcome [5] | Potency [6] | Potency [7] | Potency [8] | Potency [10] | Potency [11] | Potency [12] | Potency [13] | Potency [15] | Potency [16]

c1cc(CN2CCCCC2)cc(OCCCNc2nc3ccccc3s2)c1
inactive: max response [1] -17.3% | outcome [2] | max response [3] -9.4% | outcome [5] | Potency [7] | Potency [8] | Potency [12] | Potency [13] | Potency [14] | Potency [15] | Potency [18]

CCCCCCCC/C=C\CCCCCCCC(=O)NCc1ccc(O)c(OC)c1
active: Potency [12] 7.94 µM
inactive: max response [1] -0.832% | outcome [2] | max response [3] -3.68% | max response [4] -24.7% | outcome [5] | Potency [6] | Potency [7] | Potency [13] | Potency [14] | Potency [15] | Potency [18] | Potency [16]

COC(=O)C1=C(C)NC(C)=C(C(=O)OCCN(C)Cc2ccccc2)C1c1cccc([N+](=O)[O-])c1 (stereo not given)
inactive: max response [3] -10.4% | Potency [12] | Potency [14] | Potency [15]
active: Potency [1] 21.1 µM | Potency [17] 11.9 µM | Potency [4] 26.6 µM | Potency [10] 23.7 µM

COC(=O)[C@H]1[C@H]2C[C@@H]3c4[nH]c5cc(OC)ccc5c4CCN3C[C@H]2C[C@@H](OC(=O)c2cc(OC)c(OC)c(OC)c2)[C@@H]1OC
inactive: max response [1] 0.615% and 0.375% | max response [2] -6.17% and -7.84% | max response [4] -3.91% and -6.42% | Potency [6] | Potency [12] | Potency [13] | Potency [14] | Potency [15] | Potency [18] | Potency [16]

O=c1[nH]c(=O)n([C@H]2C[C@H](O)[C@@H](CO)O2)cc1Br
inactive: max response [1] 0.0744% | max response [2] 2.47% | max response [4] 1.37% | Potency [6] | Potency [7] | Potency [8] | Potency [9] | Potency [12] | Potency [14] | Potency [15] | Potency [18] | Potency [16]
